Results on ten molecules are retold here after PubChem BioAssay (Tox21).

Molecules are shown by their SMILES. Records with an inconclusive call do not appear. Active and inactive are the calls of the source. Unless noted, calls follow the shape of the dose curve; as a rule, active = well fitted curve in the direction sought with a large enough effect in the repeat runs; inconclusive = weak or mixed curves; inactive = no such curve, though single readings can be large; an effect the other way counts as inactive or inconclusive.

The nature of experiment [1]: qHTS assay to identify small molecule antagonists of the thyroid receptor (TR) signaling pathway - cell viability counter screen (AID 743064). Also: nearly all actives have a fitted effect of over 50% in size. Also: potency is read from the fitted curve at half-maximal effect. To be noted: GH3.TRE-Luc viability, CellTiter-Fluor, 24 h; series mostly up to 70.3 µM. In a few lines:
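In-well cytotoxicity read by CellTiter-Fluor (30 min, 37 C) following 23.5 h exposure of GH3 cells bearing a TRE-luciferase sensor. Compounds were added alongside 1 nM (final) T3 to drive TR transactivation.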

Experiment [2] can be described thus: qHTS assay to identify small molecule antagonists of the thyroid receptor (TR) signaling pathway (AID 743065). Also: nearly all actives have a fitted effect of over 55% in size. Also: potency is read from the fitted curve at half-maximal effect. The conditions noted are these: GH3.TRE-Luc, T3-stimulated luciferase inhibition, 23.5 h; series mostly up to 70.3 µM. An outline of the steps:
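GH3.TRE-Luc rat pituitary cells carrying two TR response elements driving luciferase were plated for 4 h, given compound plus 1 nM T3 (final), and incubated 23.5 h at 37 C. ONE-Glo luminescence measured reporter inhibition; CellTiter-Fluor fluorescence tracked cytotoxicity.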
On the technique in general: In qHTS, concentration-response curves come from the screen itself.

In experiment [3] the test system is thyroid hormone receptor (rat, GH3 cells). The experiment can be described thus: qHTS assay to identify small molecule agonists of the thyroid receptor (TR) signaling pathway (AID 743066; calls by dose curve). To be noted: GH3.TRE-Luc cells, TR agonist luciferase, 24 h; series mostly up to 83.9 µM.
The target of experiment [4] is Estrogen receptor (Homo sapiens) (UniProt P03372). The experiment can be described thus: qHTS assay to identify small molecule agonists of the estrogen receptor alpha (ER-alpha) signaling pathway (AID 743075; calls by dose curve;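 also: HEK293 GripTite cells with ER-alpha and UAS-driven beta-lactamase reporter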; also: potency is read from the fitted curve at half-maximal effect). The conditions noted are these: HEK293 ER-alpha-UAS-bla, beta-lactamase FRET ratio, 18 h; series mostly up to 70.1 µM.
Experiment [5] shares this target. As to the kind of experiment: qHTS assay to identify small molecule agonists of the estrogen receptor alpha (ER-alpha) signaling pathway using the BG1 cell line (AID 743079). Also: nearly all actives have a fitted effect of over 20% in size. The conditions noted are these: BG1Luc4E2 cells, ERE-luciferase agonist, 22 h; series mostly up to 70.3 µM.
A short description of experiment [6]: qHTS assay to identify small molecule antagonists of the estrogen receptor alpha (ER-alpha) signaling pathway using the BG1 cell line - cell viability counter screen (AID 743081).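 Also: compound given together with 17beta-estradiol as the ER stimulus; nearly all actives have a fitted effect of over 45% in size.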 Also: potency is read from the fitted curve at half-maximal effect. The conditions noted are these: BG1Luc4E2 viability, CellTiter-Fluor, 22 h; series mostly up to 70.3 µM.
Experiment [7] has as its target Aromatase (Homo sapiens) (UniProt P11511). The experiment can be described thus: qHTS assay to identify aromatase inhibitors (AID 743083). Also: nearly all actives have a fitted effect of over 55% in size. Also: potency is read from the fitted curve at half-maximal effect. The conditions noted are these: MCF-7 aro ERE, testosterone-driven ERE luciferase, 24 h; series mostly up to 70.3 µM.
A short description of experiment [8]: qHTS assay to identify aromatase inhibitors - cell viability counter screen (AID 743084).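 Also: cells stimulated with testosterone during compound exposure; nearly all actives have a fitted effect of over 55% in size.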 Also: potency is read from the fitted curve at half-maximal effect. To be noted: MCF-7 aro ERE viability, CellTiter-Fluor, 24 h; series mostly up to 70.3 µM.
A short description of experiment [9]: qHTS assay to identify small molecule that activate the aryl hydrocarbon receptor (AhR) signaling pathway - cell viability counter screen (AID 743086). Also: nearly all actives have a fitted effect of over 45% in size. Also: potency is read from the fitted curve at half-maximal effect. The conditions noted are these: HepG2-AhR-luc viability, CellTiter-Fluor, 24 h; series mostly up to 70.3 µM. An outline of the steps:
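HepG2-AhR-luc (HG2L7.5c1) cells, 4000/well, were preincubated 5 h at 37C, exposed to compound in qHTS format for 24 hr at 37C, then given CellTiter-Fluor for 30 min; viability was read as fluorescence in the reporter wells.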

For experiment [10], the target named is Peroxisome proliferator-activated receptor gamma (Homo sapiens) (UniProt P37231). As to the kind of experiment: qHTS assay to identify small molecule agonists of the peroxisome proliferator-activated receptor gamma (PPARg) signaling pathway (AID 743094; active = well fitted activation curve with a large enough effect in the signal ratio in the repeat runs, not every such curve was filed as active; the % refers to the signal ratio). The conditions noted are these: HEK293H PPARg-UAS-bla, beta-lactamase FRET ratio, 17 h; series mostly up to 57 µM. In a few lines:
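Reporter activation was scored by fluorescence of cleaved LiveBLAzer B/G substrate (1 h, room temperature) in PPARg-bla HEK293H cells previously treated 17 h at 37C with DMSO-dissolved compounds.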

Experiment [11] is described as follows: qHTS assay for small molecule agonists of the antioxidant response element (ARE) signaling pathway (AID 743202; active = well fitted activation curve with a large enough effect in the signal ratio in the repeat runs, not every such curve was filed as active; the % refers to the signal ratio). The conditions noted are these: HepG2 ARE-bla reporter, beta-lactamase FRET, 16 h; series mostly up to 73.3 µM. An outline of the steps:
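Following a 16 h, 37 C exposure of reporter HepG2 cells (ARE-driven beta-lactamase, 2,000 cells/well) to compounds, FRET substrate was applied for 2 h at room temperature and fluorescence intensity recorded.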

Experiment [12] can be described thus: qHTS assay for small molecule agonists of the antioxidant response element (ARE) signaling pathway - cell viability counter screen (AID 743203; calls by dose curve; also: nearly all actives have a fitted effect of over 55% in size; also: potency is read from the fitted curve at half-maximal effect). The conditions noted are these: ARE-bla HepG2 viability, CellTiter-Glo luminescence, 16 h; series mostly up to 73.3 µM. In a few lines: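 Viability counter screen: stably transfected ARE-bla HepG2 line, 16 hrs compound exposure at 37C/5% CO2, ATP-based CellTiter-Glo luminescence measured in the reporter wells.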

Experiment [13] can be described thus: qHTS assay for small molecule activators of the heat shock response signaling pathway - cell viability counter screen (AID 743209). Also: nearly all actives have a fitted effect of over 50% in size. Also: potency is read from the fitted curve at half-maximal effect. The conditions noted are these: HSE-bla HeLa viability, CellTiter-Glo luminescence, 5 h; series mostly up to 62.6 µM. An outline of the steps:
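Viability of HSE-bla HeLa cells is measured with CellTiter-Glo in the wells already used for the reporter read. Compound exposure lasts 5 h at 37 C, and luminescence is read after 30 min at room temperature.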

The nature of experiment [14]: qHTS assay for small molecule activators of the heat shock response signaling pathway (AID 743210; active = well fitted activation curve with a large enough effect in the signal ratio in the repeat runs, with a control signal flat, not every such curve was filed as active; the % refers to the signal ratio). The conditions noted are these: HeLa HSE-bla reporter, beta-lactamase ratio, 5 h; series mostly up to 62.6 µM. In a few lines: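 Heat shock element–beta-lactamase HeLa reporter cells; qHTS with compounds for 5 h at 37 C; detection by FRET substrate fluorescence after 2.5 h at RT.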

Experiment [15] is described as follows: qHTS assay to identify small molecule antagonists of the estrogen receptor alpha (ER-alpha) signaling pathway - cell viability counter screen (AID 743074; calls by dose curve;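 also: HEK293 cells carrying ER-alpha-UAS-bla reporter stimulated with 17beta-estradiol; nearly all actives have a fitted effect of over 45% in size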). The conditions noted are these: ERalpha-bla HEK293 viability, CellTiter-Glo luminescence, 18 h; series mostly up to 69.4 µM.
The target of experiment [16] is Estrogen receptor (Homo sapiens) (UniProt P03372). As to the kind of experiment: qHTS assay to identify small molecule antagonists of the estrogen receptor alpha (ER-alpha) signaling pathway (AID 743069; active = well fitted curve in the direction sought with a large enough effect in the signal ratio in the repeat runs, not every such curve was filed as active; the % refers to the signal ratio). The conditions noted are these: HEK293 ER-alpha-UAS-bla, beta-lactamase ratio, antagonist mode; series mostly up to 69.4 µM. In a few lines: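 A 17beta-estradiol challenge was applied right after compound transfer to ER-alpha-UAS-bla HEK293 cells previously kept in charcoal-stripped serum. Plates stood 18 hr at 37C and 5% CO2; fluorescence was read following 2 hr FRET substrate loading at room temperature.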

Experiment [17] deals with Peroxisome proliferator-activated receptor gamma (Homo sapiens) (UniProt P37231). As to the kind of experiment: qHTS assay to identify small molecule antagonists of the peroxisome proliferator-activated receptor gamma (PPARg) signaling pathway (AID 743191; calls by dose curve; also: nearly all actives have a fitted effect of over 30% in size). The conditions noted are these: HEK293H PPARg-UAS-bla, beta-lactamase ratio, antagonist, 17 h; series mostly up to 62.6 µM. An outline of the steps: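 GeneBLAzer PPARg UAS-bla HEK293H cells carrying a UAS-driven beta-lactamase reporter were plated at 3000 cells/well, preincubated 5 h at 37C, then given compound for 17 h at 37C; LiveBLAzer B/G FRET substrate was read after 1 h at room temperature.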

Experiment [18] is described as follows: qHTS assay to identify small molecule antagonists of the estrogen receptor alpha (ER-alpha) signaling pathway using the BG1 cell line (AID 743080; calls by dose curve;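 also: BG1 cells stimulated with 17beta-estradiol alongside compound; nearly all actives have a fitted effect of over 25% in size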). The conditions noted are these: BG1Luc4E2 ERE-luciferase antagonist mode, luminescence; series mostly up to 70.3 µM. In a few lines: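 After 5 days in phenol-red-free 10% charcoal-stripped FBS medium, BG1-Luc-4E2 cells were seeded, left 24 h at 37 C, co-treated with compounds and 17beta-estradiol for 21.5 h, then assayed for viability and luciferase.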

Experiment [19] is described as follows: qHTS assay to identify small molecule antagonists of the peroxisome proliferator-activated receptor gamma (PPARg) signaling pathway - cell viability counter screen (AID 743194). Also: nearly all actives have a fitted effect of over 55% in size. Also: potency is read from the fitted curve at half-maximal effect. The conditions noted are these: PPARg-bla HEK293H viability, CellTiter-Glo luminescence, 17 h, co-treated with 50 nM rosiglitazone; series mostly up to 62.6 µM. In a few lines: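 PPARg-UAS-bla HEK293H cells were plated, rested 5 h at 37 C, then treated with compounds plus rosiglitazone (50 nM final) for 17 h at 37 C; viability was then read by CellTiter-Glo luminescence after 30 min at room temperature.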

For experiment [20], the target named is Aryl hydrocarbon receptor (Homo sapiens) (UniProt P35869). As to the kind of experiment: qHTS assay to identify small molecule that activate the aryl hydrocarbon receptor (AhR) signaling pathway (AID 743085).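 Also: HG2L7.5c1 human HepG2 liver cells with stably integrated DRE-driven firefly reporter; nearly all actives have a fitted effect of over 15% in size.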 To be noted: HepG2 AhR-luc (HG2L7.5c1), luciferase, 24 h; series mostly up to 70.3 µM. An outline of the steps: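 Luminescence (ONE-Glo) from a dioxin-responsive-element luciferase reporter in HG2L7.5c1 HepG2 cells after 24 hr compound exposure at 37C; viability measured by CellTiter-Fluor fluorescence beforehand.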
Chain of Aryl hydrocarbon receptor (Homo sapiens) (P35869 whole entry, looked up): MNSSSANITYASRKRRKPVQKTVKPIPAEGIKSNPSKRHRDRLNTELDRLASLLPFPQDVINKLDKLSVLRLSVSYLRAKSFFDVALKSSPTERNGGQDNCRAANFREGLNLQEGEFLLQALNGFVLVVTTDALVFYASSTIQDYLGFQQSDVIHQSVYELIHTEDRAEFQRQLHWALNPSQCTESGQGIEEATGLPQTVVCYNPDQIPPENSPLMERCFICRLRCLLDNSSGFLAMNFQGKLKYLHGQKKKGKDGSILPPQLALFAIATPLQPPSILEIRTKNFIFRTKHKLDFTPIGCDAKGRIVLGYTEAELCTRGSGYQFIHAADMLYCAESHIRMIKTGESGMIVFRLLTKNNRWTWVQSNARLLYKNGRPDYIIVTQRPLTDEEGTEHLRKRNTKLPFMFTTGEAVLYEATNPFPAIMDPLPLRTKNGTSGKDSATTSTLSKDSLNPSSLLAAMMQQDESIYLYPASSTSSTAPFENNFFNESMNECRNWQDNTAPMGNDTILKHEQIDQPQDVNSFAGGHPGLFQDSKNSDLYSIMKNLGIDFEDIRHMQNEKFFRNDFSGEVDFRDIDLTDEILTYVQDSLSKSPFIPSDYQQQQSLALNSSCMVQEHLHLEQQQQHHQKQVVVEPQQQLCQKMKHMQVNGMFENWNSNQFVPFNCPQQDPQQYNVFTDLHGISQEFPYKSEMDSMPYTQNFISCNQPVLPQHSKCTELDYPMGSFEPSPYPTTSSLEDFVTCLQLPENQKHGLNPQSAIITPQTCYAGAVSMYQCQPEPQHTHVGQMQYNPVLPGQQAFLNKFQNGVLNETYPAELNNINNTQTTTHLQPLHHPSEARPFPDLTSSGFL

Chain of Peroxisome proliferator-activated receptor gamma (Homo sapiens) (P37231 whole entry, looked up): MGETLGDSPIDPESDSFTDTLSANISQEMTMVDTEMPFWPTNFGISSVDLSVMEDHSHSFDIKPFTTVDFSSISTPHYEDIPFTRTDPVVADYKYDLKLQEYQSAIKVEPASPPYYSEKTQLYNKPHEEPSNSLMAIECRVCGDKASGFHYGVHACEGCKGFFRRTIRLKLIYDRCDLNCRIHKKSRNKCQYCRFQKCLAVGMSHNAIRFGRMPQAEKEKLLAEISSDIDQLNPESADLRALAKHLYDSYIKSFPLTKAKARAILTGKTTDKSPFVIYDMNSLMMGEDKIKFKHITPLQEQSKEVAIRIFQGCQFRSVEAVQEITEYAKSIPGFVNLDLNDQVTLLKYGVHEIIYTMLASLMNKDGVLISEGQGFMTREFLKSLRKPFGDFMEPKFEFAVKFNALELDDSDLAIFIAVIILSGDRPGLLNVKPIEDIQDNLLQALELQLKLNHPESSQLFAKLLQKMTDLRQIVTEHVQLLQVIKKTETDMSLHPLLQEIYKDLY
Chain of Aromatase (Homo sapiens) (P11511 whole entry, looked up): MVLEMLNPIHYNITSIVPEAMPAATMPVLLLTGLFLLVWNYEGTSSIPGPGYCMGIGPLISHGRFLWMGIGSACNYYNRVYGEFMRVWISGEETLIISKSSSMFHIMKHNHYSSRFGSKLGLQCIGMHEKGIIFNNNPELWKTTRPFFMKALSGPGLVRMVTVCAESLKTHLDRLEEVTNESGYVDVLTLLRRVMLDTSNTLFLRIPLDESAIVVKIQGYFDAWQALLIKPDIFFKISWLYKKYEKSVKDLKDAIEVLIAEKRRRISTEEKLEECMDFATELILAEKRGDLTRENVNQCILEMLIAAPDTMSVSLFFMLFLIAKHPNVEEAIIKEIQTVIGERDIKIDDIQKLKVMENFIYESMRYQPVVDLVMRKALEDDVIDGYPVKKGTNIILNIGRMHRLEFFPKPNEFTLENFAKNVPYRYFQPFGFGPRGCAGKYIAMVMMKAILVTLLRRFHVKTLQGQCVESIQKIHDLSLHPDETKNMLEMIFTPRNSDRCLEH
Chain of Estrogen receptor (Homo sapiens) (P03372 whole entry, looked up): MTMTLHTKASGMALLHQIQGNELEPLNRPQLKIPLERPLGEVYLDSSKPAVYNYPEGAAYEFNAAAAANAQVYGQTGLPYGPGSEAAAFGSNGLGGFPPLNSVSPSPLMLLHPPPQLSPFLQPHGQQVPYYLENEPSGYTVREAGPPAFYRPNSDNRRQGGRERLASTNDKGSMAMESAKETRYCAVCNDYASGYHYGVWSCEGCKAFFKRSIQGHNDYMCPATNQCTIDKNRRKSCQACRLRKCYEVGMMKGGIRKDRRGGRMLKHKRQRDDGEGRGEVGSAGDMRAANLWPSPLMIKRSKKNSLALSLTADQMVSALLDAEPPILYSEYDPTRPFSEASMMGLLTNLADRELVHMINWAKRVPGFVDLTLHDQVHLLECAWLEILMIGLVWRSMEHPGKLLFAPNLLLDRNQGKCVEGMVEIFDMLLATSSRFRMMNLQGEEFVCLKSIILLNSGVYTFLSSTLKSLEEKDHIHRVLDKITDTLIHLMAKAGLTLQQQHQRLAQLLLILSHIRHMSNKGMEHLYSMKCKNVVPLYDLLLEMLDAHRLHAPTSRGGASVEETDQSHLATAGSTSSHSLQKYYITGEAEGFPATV

For the molecule `CN1CCC(=C2c3ccccc3C=Cc3ccccc32)CC1`, the results for the Potency in experiment [1] and in [2] were 15 µM (active) and 16.8 µM (active), respectively. For the same molecule, the Potency result in experiment [3], in experiment [4], in [5], in experiment [6], in experiment [7] and in [8] was “inactive” in each case. Also, the Potency entry in experiment [9], in [10], in [11], in experiment [12] and in experiment [13] was “inactive” each time. Moreover, in experiment [14], the outcome was inactive.

As for `C=CC(=O)OCC(C)OCC(C)OCC(C)OC(=O)C=C` (stereo unspecified), the Potency was 38.6 µM (active) in [1]; 24.3 µM (active) in experiment [2]; 61.7 µM [activator] (active) in experiment [4]; 43.3 µM (active) in experiment [7]; 48.6 µM (active) in experiment [8]; 15.5 µM (active) in experiment [13]. Further, the molecule was classed as inactive in experiment [15]. Moreover, the Potency result in [6], in experiment [9] and in experiment [12] was “inactive” throughout.

With `CC(C(=O)O)c1ccc(C(=O)c2ccccc2)s1` (stereo unspecified), the Potency result in experiment [1], in [2], in experiment [16], in experiment [4], in [6] and in experiment [7] was “inactive” each time. Further, the Potency entry in experiment [8], in experiment [9], in experiment [17], in experiment [11], in experiment [12] and in experiment [13] was “inactive” each time. In addition, the result in experiment [15] and in [14] was inactive.

As for `CN1CCN(C2=Nc3cc(Cl)ccc3Nc3ccccc32)CC1`, the Potency in experiment [1] was 13.3 µM (active); in [2], 23.7 µM (active). For the same molecule, the outcome in experiment [15] and in experiment [14] was inactive. For the same molecule, the Potency result in [4], in experiment [18], in experiment [6], in experiment [7], in experiment [8] and in experiment [19] was “inactive” in each case. The Potency entry in experiment [12] was “inactive”.

Consider `C[Si](C)O[Si](C)(C)O[Si](C)(C)O[Si](C)C`, for which the Potency entry in experiment [1], in experiment [2], in experiment [16], in experiment [4], in experiment [5] and in experiment [18] was “inactive” in each case. The Potency entry in [6], in experiment [7], in [8], in experiment [20], in experiment [9] and in experiment [10] was “inactive” in each case. Besides, the Potency entry in experiment [11], in [12] and in experiment [13] was “inactive” throughout. Also, the molecule was called inactive in experiment [15].

Turning to `NC(N)=NN=C(/C=C/c1ccc([N+](=O)[O-])o1)/C=C/c1ccc([N+](=O)[O-])o1`, the Potency in experiment [1] was 1.68 µM (active); in [2] it was 1.5 µM (active); in experiment [4], 4.77 µM [activator] (active); in [6] it was 23.7 µM (active); in [7] it was 7.5 µM (active); in [8], 5.31 µM (active). Also, the Potency in experiment [9] was 7.5 µM (active); in experiment [19], 2.11 µM (active); in [12], 5.96 µM (active); in experiment [13], 5.31 µM (active). The molecule was called inactive in experiment [15].

In the case of `CCCCCCCCC(CO)CCCCCC` (stereo unspecified), the Potency result in experiment [1], in experiment [3], in experiment [16], in experiment [4], in experiment [5] and in experiment [18] was “inactive” each time. Further, the Potency entry in experiment [6], in [7], in experiment [8], in experiment [20], in experiment [9] and in experiment [10] was “inactive” each time. Besides, the Potency result in [17], in experiment [19], in experiment [11], in experiment [12] and in experiment [13] was “inactive” in each case. The result in experiment [15] and in [14] was inactive.

For the molecule `CCCCc1cc2ccccc2c(OCCN(C)C)n1`, the Potency is 8.04 µM (active) in experiment [1] and 9.02 µM (active) in experiment [2]. Further, the Potency result in experiment [3], in experiment [7], in experiment [8], in [20], in experiment [9] and in [10] was “inactive” in each case. Further, the Potency entry in experiment [17], in [19], in experiment [11], in experiment [12] and in experiment [13] was “inactive” each time. Besides, the molecule was called inactive in experiment [15] and in [14].

For the molecule `Cc1ccc(C)o1`, the Potency entry in experiment [1], in experiment [2], in experiment [3], in experiment [6], in experiment [7] and in experiment [8] was “inactive” each time. Also, the Potency entry in [9], in [10], in experiment [17], in experiment [19], in experiment [11] and in [12] was “inactive” each time. Moreover, the Potency result in [13] is “inactive”. Moreover, the molecule was called inactive in experiment [15] and in experiment [14].

As to `C[C@@H](C1=C(CCN(C)C)Cc2ccccc21)c1ccccn1`, the results for the Potency in [1] and in [2] were 29.8 µM (active) and 26.6 µM (active), respectively. Further, the Potency entry in experiment [3], in experiment [6], in [8], in experiment [20], in [9] and in [12] was “inactive” in each case. Also, the Potency entry in experiment [13] was “inactive”. The outcome in experiment [15] and in [14] was inactive.
